Lassa entry inh: blocks Lassa virus binding to or entry into cells. 300,000 tested, 1.2% active. Lassa virus pseudotype entry inhibition, cell reporter. Potency, µM (highest dose often 37.9 µM), actives largely listed as inhibitors. AID 540256; calls by dose curve; tested in HEK293 cells; further: nearly all actives have a fitted effect of over 50% in size
HCV inhibitor: inhibitors of hepatitis C virus infection; Potency, µM (top dose mostly 41.8 µM), usual class: inhibitors; Huh7.5.1 HCVcc-Cre infection, luciferase reporter, 44 h; 340,000 tested, 3.4% active
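Infectious HCVcc-Cre (~0.5 moi) was added to cells just after compound, with cells seeded 4 h earlier at 1,000 per well. Luciferase activity after 44 h culture reported infection; substrate was incubated 15 min at room temperature before reading.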
Giardia FBPA inh: inhibitors of Giardia lamblia fructose-1,6-bisphosphate aldolase. 290,000 tested, 0.71% active. Potency, µM (titrated, usually from 59.6 µM), hits mostly inhibitors. purified Giardia FBPA. A8B2U2; further: nearly all actives have a fitted effect of over 55% in size
Target sequence (A8B2U2 whole entry, looked up): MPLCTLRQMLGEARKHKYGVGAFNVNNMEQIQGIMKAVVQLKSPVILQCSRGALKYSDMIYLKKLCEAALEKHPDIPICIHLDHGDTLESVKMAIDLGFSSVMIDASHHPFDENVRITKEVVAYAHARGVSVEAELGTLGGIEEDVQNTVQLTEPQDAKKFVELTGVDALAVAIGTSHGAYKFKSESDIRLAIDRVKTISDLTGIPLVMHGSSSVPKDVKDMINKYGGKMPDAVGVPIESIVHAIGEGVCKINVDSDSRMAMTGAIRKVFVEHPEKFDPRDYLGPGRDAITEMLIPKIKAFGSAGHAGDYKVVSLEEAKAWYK
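40 nM FBPA preincubated 10 min at RT with compound (up to 57.5 uM final), then substrate plus GAPDH/TPI/NAD/arsenate coupling and diaphorase/resazurin added. Fluorescence read after 20 min at RT, 525/598 nm.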
MARV entry inh: blocks Marburg virus binding to or entry into cells | Marburg virus pseudotyped entry inhibition, cell reporter | Potency, µM (highest dose often 37.8 µM), most hits filed as inhibitors | 300,000 tested, 1.8% active | AID 540276; calls by dose curve; tested in HEK293 cells
FMDV inh: foot and mouth disease virus antiviral activity. FMDV antiviral cell-based qHTS. Potency, µM (series often up to 57.9 µM), actives largely listed as inhibitors. 410,000 tested, 1.2% active; calls by dose curve; tested in HEK293T cells; further: read-out not given here; nearly all actives have a fitted effect of over 45% in size
HCMV inh: inhibitors of human cytomegalovirus; AID 1259415; 410,000 tested, 4.5% active; activity change, negative = inhibition, % at 57.5 µM; HFF cells, HCMV-luciferase reporter, 72 h; hits give low values; in the data active means activity change below about -60%; inconclusive means no clear call, values can overlap the other calls; inactive means above about -39%
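Two-dose cell screen: HFF monolayers treated with compounds and infected with luciferase-expressing HCMV at 1 PFU/cell, 72 h at 37C, then lysed for luciferase measurement.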
Numbers stand for hits; i = inactive; ? = inconclusive; nt = not tested or not shown; [ ] = dose if it differs, or a comment. Most compounds without a hit are left out; they make up all but 8.3% or so of the library. Unless noted, the call rests on the fitted dose curve; in most records, active means well fitted curve in the direction sought with a large enough effect; inconclusive means small, poorly fitted or top-dose-only effect, or another doubt; inactive means no such curve, though single readings can be large; an effect the other way counts as inactive or inconclusive.

SMILES	Lassa entry inh	HCV inhibitor	Giardia FBPA inh	MARV entry inh	FMDV inh	HCMV inh
Cc1cccc(OCCNc2cc(N3CCN(C)CC3)ccc2[N+](=O)[O-])c1	?	?	i	?	i	i
CCN(Cc1ccc(C#CCCO)cc1)CC1CCCN(CCc2cccc(OC)c2)C1 (centres undefined)	nt	11.2µM	i	nt	i	i
Cc1nn2cc(-c3cccc(Cl)c3)cnc2c1Cl	?	i	i	4.5µM	i	i
N=C1C(c2nc3ccccc3s2)=C(O)CN1Cc1ccccc1	i	?	i	?	i	i
C/C=C\C1=C(CO)C(=O)C2O[C@]2(CC=C(C)C)C1=O (some centres undefined)	nt	nt	i[12.9 µM]	nt	nt	nt
CC(C)(C)c1cc(Cl)ccc1OCCOCCN1CCCC1	?	?	?	8.9µM	i	i
CCOc1ccc(Oc2c(C)oc3cc(O)ccc3c2=O)cc1	i	i	i	i	i	?
COc1ccc(OC)c(CN2CCN(C(=O)c3cccc(S(=O)(=O)Nc4ccc(C)cc4)c3)CC2)c1	i	10µM	nt	?	i	i
O=C(Nc1nc(-c2cccs2)cs1)c1ccc(Cl)cc1	?	?	i	?	i	i
CCN(CC)CCCN1CC(O)=C(c2nc3ccccc3s2)C1=N	?	11µM	i	?	?	i
CC(C)c1ccc(C2=C(O)c3ccccc3C(=O)C2=O)cc1	i	i	i	?	?	i
Cc1ccc(C)c(CNC(=O)c2ccc3c(c2)nc2n3CCOC2)c1	?	nt	nt	nt	i	i
COc1cc2c(cc1OC)C1CC(=O)C(CC(C)C)CN1CC2 (centres undefined)	?	nt	nt	?	i	-62
CCOC(=O)C(O)C1CCc2c([nH]c3ccc(C)cc23)C1=O (centres undefined)	11µM	?	i	?	i	i
Cc1ccc(C(=O)/C=C/c2cc(C#N)n(C)c2C)cc1	i	i	i	i	i	-85.0
Cc1nn(Cc2ccc(Cl)c(Cl)c2)c(C)c1NC(=O)c1cc(-c2ccc3c(c2)OCO3)on1	?	?	i	6.51µM	?	-72.9
Cc1c(C)n(Cc2ccccc2)c2ncnc(N)c12	i	10µM	i	i	i	-60
CN1CCN(c2ncnc3c2[nH]c2ccc(F)cc23)CC1	i	10µM	i	i	?	i
O=C(c1ccc(S(=O)(=O)N2CCCCC2)cc1)N1CCN(Cc2ccc3c(c2)OCO3)CC1	i	?	i	?	i	i
Cc1nn(Cc2ccc(Cl)cc2)c(C)c1NC(=O)c1cc(-c2ccc3c(c2)OCO3)on1	i	31.6µM	i	?	?	-93.7
CCOCC(=O)NC1CCc2cc(OC)c(OC)c(OC)c2-c2ccc(SC)c(=O)cc21 (centres undefined)	?	i	nt	i	i	-66.2
CCCCCCCCCCCCCCCCOC[C@H](COP(=O)([O-])OCC[N+](C)(C)C)OC(=O)CCCCCCCC(=O)O	nt	nt	i	nt	nt	nt
Cc1ccc(NCc2ccco2)cc1C	nt	i	?	nt	i	i
CC(C)C(=O)N1CCN(c2ccccc2NC(=O)c2ccc(C#N)cc2F)CC1	i	i	i	?	i	i
CC(Nc1oc(-c2ccc(COc3ccc(Cl)cc3)o2)nc1C#N)c1ccccc1 (centres undefined)	i	nt	nt	i	i	-74
SMILES	Lassa entry inh	HCV inhibitor	Giardia FBPA inh	MARV entry inh	FMDV inh	HCMV inh
Cc1ccc(CNC(=O)c2cn(C3CCCCC3)c(=O)c3c2c2ccccc2n3C)o1	i	i	i	?	?	i
O=C(O)CNS(=O)(=O)c1ccc(Br)s1	i	i	i	i	i	i
O=C(Nc1ncc2c(n1)-c1ccccc1CC2)c1ccc(Cl)cc1	i	i	i	i	i	i
Oc1ccc(C[C@H]2CNC(=S)N2CC2CCCN2C[C@H](Cc2ccccc2)N2C[C@H](Cc3ccc(O)cc3)N(CC3CCCCCC3)C2=S)cc1 (some centres undefined)	nt	?	nt	nt	?	-63
COc1cccc(-c2cc(C(=O)Nc3cccc(O)c3)no2)c1	6.51µM	i	i	4.61µM	i	i
CN(C)S(=O)(=O)Oc1ccccc1C(=O)Nc1cccc(C(F)(F)F)c1	i	i	i	i	i	i
O=C(NCc1cccnc1)Nc1cccc(C(F)(F)F)c1	i	i	i	i	i	-69.6
CCCCCC[n+]1ccccc1/C=C/c1ccc(N(C)C)cc1	nt	nt	nt	nt	?	-97
CC(=O)Nc1ccc(C2Nc3cc(C)c(C)cc3NC3=C2C(=O)CC(C)(C)C3)cc1 (centres undefined)	nt	i	i	nt	i	i
O=C(c1ccccc1)N1CCN(C(=O)c2ccccc2)c2ccccc21	?	3.2µM	nt	?	35µM	-100
O=C(c1csnn1)N1CCC2(CC1)CCN(c1ccccc1)CC2	nt	nt	i	nt	i	nt
N/C(=N\OC(=O)C1CCCCC1)c1ccc(Cl)cc1	nt	i	nt	nt	i	i
COC(=O)c1ccc(OCC2c3cc(OC)c(OC)cc3CCN2C(=O)c2ccc(F)cc2)cc1 (centres undefined)	?	nt	nt	nt	?	i
CCN1C(=O)[C@H]2[C@H]3[C@H](O)[C@H](O)C/C(=N/O[C@@H](C)c4cn([C@H](CO)Cc5ccccc5)nn4)[C@@H]3CC[C@@H]2C1=O	nt	nt	i[12.9 µM]	nt	nt	nt
C[C@H](CO)N1C[C@H](C)[C@H](CN(C)C(=O)Nc2ccc(F)cc2)Oc2ncc(Br)cc2C1=O	nt	nt	nt	nt	nt	i
CCOC(=O)[C@@]1([C@@H](NC(=O)OC)c2ccco2)CCCC1=O	nt	nt	nt	i	nt	nt
O=C(CSc1n[nH]c(-c2cccs2)n1)NCc1cccs1	i	i	i	i	i	i
COc1cc(C(=O)Nc2nc(-c3cccs3)cs2)cc(OC)c1OC	10µM	1.8µM	i	18µM	nt	i
COC(=O)[C@H](NC(=O)c1cc(-c2ccccc2)nc2ccccc12)c1ccccc1	?	35µM	i	?	i	i
COc1cc2c(c(OC)c1OC)-c1ccc(O)cc1C(NC(C)=O)CC2 (centres undefined)	?	i	nt	?	i	-95
CC(=O)Nc1ccc(NC(=O)c2ccc(NS(=O)(=O)c3cccc4cccnc34)cc2)cc1	i	i	i	?	i	i
COc1ccc(C)c2sc(N3CCN(C(=O)c4ccco4)CC3)nc12	i	nt	nt	nt	i	i
Brc1ccc(-c2cn3ccccc3n2)cc1	2.8µM	i	i	?	i	i
Cc1nccn1CC(O)COc1ccc(Cl)cc1Cl (centres undefined)	i	?	i	i	0.45µM	i
CCOc1ccccc1CN(CCc1ccc2c(c1)OCO2)Cc1cc(OC)c(OC)cc1OC	?	nt	nt	10µM	i	i
O=C(NC(=S)Nc1ccccc1Cl)c1cncc(C#Cc2ccccc2)c1	i	i	i	i	i	i
CCOC(=O)c1cnc2ccccc2c1Nc1ccc2c(c1)OCCO2	i	?	i	i	?	-70
COc1ccc(/C=C/C(=O)NCC2Cc3cccc(-c4nc(C)cnc4C)c3O2)cc1OC (centres undefined)	nt	nt	nt	nt	i	nt

Assay outcomes from PubChem BioAssay.
